Measured values: ChEMBL document CHEMBL3433997, “St. Jude Leishmania screening dataset” (2016)

Legend:
Format in all cases: functional
[1] = molecular target: Solute carrier family 2, facilitated glucose transporter member 1 (Homo sapiens) (UniProt P11166); test: ST_JUDE_LEISH: Cytotoxicity at 2uM final concentration against transgenic Leishmania Mexicana promastigotes LmGLUT1 that are glucose transport deficient and complemented with the human glucose transporter GLUT1. Activity is measured by DNA content using SYBR green in vitro
[2] = molecular target: Hexose transporter 1 (Plasmodium falciparum) (UniProt O97467); test: ST_JUDE_LEISH: Cytotoxicity at 2uM final concentration against transgenic Leishmania Mexicana promastigotes LmPfHT that are glucose transport deficient and complemented with the Plasmodium falciparum hexose transporter. Activity is measured by DNA content using SYBR green in vitro
[3] = molecular target: Glucose transporter (Leishmania mexicana) (UniProt O61059); test: ST_JUDE_LEISH: Cytotoxicity at 2uM final concentration against transgenic Leishmania Mexicana promastigotes LmGT2 that are glucose transport deficient and complemented with the L. Mexicana glucose transporter 2. Activity is measured by DNA content using SYBR green in vitro

Sequence of Solute carrier family 2, facilitated glucose transporter member 1 (Homo sapiens) (P11166 whole entry): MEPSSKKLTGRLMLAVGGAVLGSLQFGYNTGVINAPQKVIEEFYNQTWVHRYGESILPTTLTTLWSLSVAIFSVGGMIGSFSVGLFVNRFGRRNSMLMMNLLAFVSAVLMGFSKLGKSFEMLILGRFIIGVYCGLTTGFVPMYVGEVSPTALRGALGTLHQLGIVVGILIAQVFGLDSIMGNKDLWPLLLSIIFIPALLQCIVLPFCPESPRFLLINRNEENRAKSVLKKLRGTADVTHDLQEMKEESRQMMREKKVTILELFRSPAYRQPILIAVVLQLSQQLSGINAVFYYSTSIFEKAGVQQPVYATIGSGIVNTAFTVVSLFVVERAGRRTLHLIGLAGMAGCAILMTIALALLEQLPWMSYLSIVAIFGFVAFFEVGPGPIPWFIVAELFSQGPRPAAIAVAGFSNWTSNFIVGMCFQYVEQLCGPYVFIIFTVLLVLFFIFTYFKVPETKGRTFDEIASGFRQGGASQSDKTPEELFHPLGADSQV

SMILES | inhibition [1] | inhibition [2] | inhibition [3]
N=C(N)c1nc2ccccc2s1 | 1.87% | 1.89% | 2.04%
CCN1CCC(NCc2ccc(-c3ccc(Cl)cc3)cc2)CC1 | 23.6% | 11% | 7.91%
O=C1CSc2ccc(CNC3CCN(CCc4c(Cl)cnc5ccc(F)cc45)CC3)nc2N1 | 0.93% | 1.12% | 2.97%
COc1ccc(-c2cccc(NC(=O)c3cccc(Cl)c3)c2)cc1CN1CCCN(C)CC1 | 11.4% | 12% | 11.7%
CCCCCCC(C)c1cc(O)c2c(c1)OC(C)(C)C=C2c1ccncc1 (centres undefined) | 1.01% | -0.62% | 0.58%
CCCCOc1ccc(C(O)C(CN2CCCCC2)c2ccccc2)cc1 (centres undefined) | 1.61% | 1.36% | 0.33%
COc1cccc(C(NC(=O)c2ccccc2)c2ccc3cccnc3c2O)c1 (centres undefined) | -0.96% | 2.16% | -1.64%
CCN(CC)S(=O)(=O)c1ccc(C(C)NC(=O)c2ccccc2COc2ccccc2)cc1 (centres undefined) | 6.67% | 5.1% | 5.03%
COc1ccccc1Cn1ccnc1SCC(=O)Nc1cccc(C(F)(F)F)c1 | 0.58% | 0.38% | -0.75%
C=CCOC(=O)N1CCC(CNCc2cccc(-c3ccc(-c4nc5cccc(C)c5[nH]4)cc3)c2)C1 (centres undefined) | 6.3% | 8.62% | 9.02%
COc1cc(C(=O)Nc2ccc(-c3nc4ccccc4[nH]3)cc2)cc(OC)c1OC | 2.49% | 2.26% | 3.39%
Cc1nc(NCCCn2ccnc2)cc(-c2cncc(-c3ccc(OC(F)(F)F)cc3)c2)n1 | 5.43% | 5.92% | 3.04%
CCOc1cccc2nc(NCCCNCc3ccc(Cl)c(Cl)c3)cc(NCCCNCc3ccc(Cl)c(Cl)c3)c12 | -3.5% | -0.94% | -0.45%
